Structures are written as SMILES. Records with an inconclusive call do not appear. A call without a number means that no potency is given here. Active and inactive are the calls of the source. Calls follow the shape of the dose curve; as a rule, active = well fitted inhibition curve with a large enough effect; inconclusive = small, poorly fitted or top-dose-only effect; inactive = flat fitted curve, though single readings scatter.
Potency is read from the fitted curve at half-maximal effect.

The test deals with CP194. In words: qHTS profiling for inhibitors of Plasmodium falciparum proliferation (AID 504749). Also: nearly all actives have a fitted effect of over 60% in size. To be noted: P. falciparum in erythrocytes, SYBR Green DNA, 72 h; series mostly up to 28.7 µM. A digest of the protocol: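 SYBR Green fluorescence (ex 485 nm, em 535 nm) reports parasite DNA after 72 h compound exposure of infected red cells at 0.3% parasitemia, 2.5% hematocrit; signal normalized to 0.29 uM artemisinin and vehicle wells.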
In the case of `Cc1ccc(C(C)(C)c2ccc(C)cc2)cc1`, the Potency result was “inactive”. Under `N[C@H](CC(=O)O)C(=O)O` stands “inactive”. For the compound `O=C(O)COc1ccc(CCNS(=O)(=O)c2ccccc2)s1`, the Potency result was “inactive”.

Turning to `O=S(=O)(O)CCCS(=O)(=O)O`, the Potency result is “inactive”. Under `COC(=O)c1ccccc1O` stands “inactive”. For `CC1(O)CCC(C(C)(C)O)CC1` (configuration not stated) the value was “inactive”; for `COc1ccc(/C=C/C(=O)O)cc1`, “inactive”. Take `CC(=O)Nc1c(I)c(C(=O)O)c(I)c(N(C)C(C)=O)c1I`: the Potency result was “inactive”. Under `Nc1ncnc2c1ncn2[C@H]1CC[C@@H](CO)O1` stands “inactive”; under `COC(=O)C(CN)c1c[nH]c2ccc(OC)cc12` (configuration not stated), “inactive”.

As to `CC/C(=C(/CC)c1ccc(OP(=O)(O)O)cc1)c1ccc(OP(=O)(O)O)cc1`, the Potency result is “inactive”. On to `CN1c2c(nc(N)[nH]c2=O)NCC1CNc1ccc(C(=O)NC(CCC(=O)O)C(=O)O)cc1` (configuration not stated), for which the Potency result is “inactive”. For `CC(C)(CO)[C@@H](O)C(=O)NCCC(=O)NCCSSCCNC(=O)CCNC(=O)[C@H](O)C(C)(C)CO`, the Potency result was “inactive”. Regarding `CCCC(=O)O`, the Potency result is “inactive”. For `CCSc1ccc2c(c1)N(CCCN1CCN(C)CC1)c1ccccc1S2`, the Potency result is “inactive”. Under `CC1=CC(=C(c2ccc(N)cc2)c2ccc(N)cc2)C=CC1=N` stands 3.79 µM (active).

For the compound `CC1=CC(=O)NS(=O)(=O)O1`, the Potency entry was “inactive”. For `CC1CCCCN1CCCOC(=O)c1ccccc1` (configuration not stated) the value was “inactive”. Under `COC(=O)CC[C@H](N)C(=O)O` stands “inactive”; under `C[C@H](CCC(=O)O)[C@H]1CC[C@H]2[C@@H]3CC[C@@H]4C[C@H](O)CC[C@]4(C)[C@H]3C[C@H](O)[C@]12C`, “inactive”; under `CO`, “inactive”. For the compound `C=CCN1CCCC1CNC(=O)c1cc(S(N)(=O)=O)cc(OC)c1OC` (configuration not stated), the Potency entry was “inactive”.

These data come from PubChem BioAssay (NCATS).
